Pf apPOL inh – Pf-apPOL inhibitors, biochemical, fluorescence; Plasmodium falciparum apicoplast DNA polymerase (apPOL); Recombinant Pf-apPOL, molecular beacon fluorescence, 1.5 h; inhibition, % at 10 µM; hit rate 0.25% among 210,000
mHTT-CaM PPI inh – mutant huntingtin-calmodulin interaction inhibitors – biochemical, AlphaScreen, primary screen. AlphaScreen His-mHTT/GST-CaM binding, luminescence. inhibition, % at 15 µM. hit rate 3.6% among 190,000. AID 1671202, 2021;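 note: 0% = both proteins with DMSO and 100% = one protein alone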
An asterisk follows results filed as active; i = inactive; . = no result shown. A selection: hits, their analogues and other compounds. The true share with any hit is near 3.6%. Cut-off read from the data, not from the text of the source: active = inhibition above about 50%; inactive = the rest.

SMILES	Pf apPOL inh	mHTT-CaM PPI inh
Cc1cc2c(c(=O)o1)C(C1CCCCC1)C(C#N)=C(N)O2 (configuration not stated)	2	0
O=C(c1ccc(Sc2cccc(Cl)c2)c([N+](=O)[O-])c1)N1CCN(c2ccccn2)CC1	-7	20
O=C1N=C(N2CCOCC2)S/C1=C\c1c(F)cccc1Cl	-1	1
O=C1/C(=C/c2c(Cl)ccc([N+](=O)[O-])c2Cl)Sc2ccccc21	2	67*
COCCN=C1Nc2ccccc2NC12CCCN(C(=O)Cc1cccc(C)c1)C2 (configuration not stated)	-4	52*
O=C(NCc1cccs1)c1cc2c(s1)CN(Cc1ccccc1)C2	28	5
NNc1nc(Nc2ccccc2)nc(N2CCCCC2)n1	-4	99*
COc1cc(C2C(C#N)=C(N)Oc3n[nH]c(-c4ccc(Br)cc4)c32)cc(OC)c1O (configuration not stated)	-8	87*
O=c1c(N=Cc2ccccc2)cc2[nH]c3ccccc3c2n1-c1ccccc1	-5	99*
O=C1NCc2ccccc2C1(c1ccc(F)cc1)c1ccc(F)cc1	-10	3
O=C(Nc1c2c(nn1-c1ccc(Oc3ccccc3)cc1)CSC2)c1ccco1	-9	96*
COc1ccc(S(=O)(=O)N2CCC(C(=O)Nc3cccc(C(C)=O)c3)CC2)cc1	99*	10
O=C(Nc1nnc(C2CC(=O)N(c3ccc(F)cc3)C2)o1)c1cccc(Cl)c1 (configuration not stated)	2	35
Cc1ccc(NS(=O)(=O)c2ccc(Cl)cc2)cc1	5	-22
COC(CNC(=O)c1ccc(CNC(=O)c2cccc(Br)c2)cc1)OC	-14	1
CCOc1cc(C2C(C#N)=C(N)Oc3n[nH]c(-c4ccccn4)c32)ccc1O (configuration not stated)	-2	52*
C=CCOc1ccccc1CNc1cc(OC)ccc1OC	12	67*
O=S(=O)(c1ccc(OC(F)(F)F)cc1)N1CC(c2nc(-c3cnccn3)no2)C1	1	0
C=CCOc1ccccc1CNc1ccc(C)cc1	0	54*
Cc1ccc(C(=O)N2CCC(COc3ccc(C(=O)NC4CC4)cc3)CC2)s1	-3	-5
Cc1ccc([C@H]2C[C@@H](n3cc(C4CC4)nn3)[C@H](O)CN2CC2CCCCC2)cc1	-2	27
COCc1cc(C(C)(C)C)c(O)c(O)c1C(C)(C)C	-2	62*
CCC(=O)N1CCCC(c2ccnc(Nc3ccc(C)cc3)n2)C1 (configuration not stated)	-12	56*
COc1ccc(-c2cc(-c3ccccc3)nc(=O)[nH]2)cc1	-6	3
COC(=O)c1ccc(C(=O)OC)c(NC(=O)N2CC3CCCN3c3ccccc32)c1 (configuration not stated)	0	58*
SMILES	Pf apPOL inh	mHTT-CaM PPI inh
Cc1ccc2[nH]cc(CCN3CC(C(=O)N4CCN(c5ccc(F)cc5)CC4)CC3=O)c2c1 (configuration not stated)	1	17
Clc1cccc(C2Oc3ccccc3C3CC(c4ccccc4)=NN32)c1 (configuration not stated)	.	-7
COc1cc(/C=C2\NC(=O)NC2=O)cc(Br)c1O	-4	13
Cc1cc2c(N3CCCC(C(=O)NCc4cccc(Cl)c4)C3)nccc2s1 (configuration not stated)	-5	22
COc1ccc(OC)c(NC(=O)N2CCCC2c2ccccc2C)c1 (configuration not stated)	-4	19
O=C1c2ccc(F)cc2C(=O)N1c1ccc(F)cc1	7	-5
COc1cc(OC)cc(C2=Cc3ccc(OC)cc3C(CC(C)=O)N2c2ccc(-c3cncnc3)cc2)c1 (configuration not stated)	-4	37
COc1ccccc1CN1CCC(C(=O)NCCc2ccccc2)CC1	-4	-8
COc1cccc2c1NC(c1ccccc1Br)C1CC=CC21 (configuration not stated)	3	38
COC(=O)CNC(=O)N1CCCCCC1c1ccc(Cl)cc1 (configuration not stated)	-1	-4
Nc1ccc2nc(CCc3nc4ccc(N)cc4[nH]3)[nH]c2c1	-3	35
O=C(Cc1ccc(F)cc1)N1CCCC1c1nc(-c2cccc(Cl)c2)no1 (configuration not stated)	-2	20
O=[N+]([O-])c1cc(F)c(N2CCCCCC2)cc1N1CCCC1	-6	72*
O=C1Nc2ccccc2OC1C(=O)N1CCN(c2cccc(Cl)c2)CC1 (configuration not stated)	-2	2
CN(CC(=O)Nc1cccnc1)c1nc2ccccc2s1	-17	-13
CN(C(=N)N=C(N)N)c1ccccc1	.	-6
CCCc1cc(=O)[nH]c(SCC(=O)NC2Cc3ccccc3C2)n1	-4	.

Screening results: PubChem BioAssay, University of Kansas High Throughput Screening Laboratory
